Results reported in PubChem BioAssay (EPA / NIEHS).
Inconclusive results are not listed. Activity calls are given as the source filed them. The calls were made as follows: active = hit-call score of the fitted dose curve at least 0.9, where 1 is the maximum; inconclusive = response in the unintended direction; inactive = score below 0.9.

These compounds were tested against human Caspase 2 (CASP2), CASP2 (gene 835) (UniProt P42575) (assay: NVS_ENZ_hCASP2: NovaScreen (NVS) Enzymatic Assay for human Caspase 2 (CASP2) (AID 2283135)).
Experimental: NVS_ENZ_hCASP2 is a biochemical, single-readout assay that uses extracted gene-proteins from E. coli in a cell-free assay. Measurements were taken 1 hour after chemical dosing in a 96-well plate.NVS_ENZ_hCASP2 is one of one assay component(s) measured or calculated from the NVS_ENZ_hCASP2 assay. It is designed to make measurements of enzyme activity, a form of enzyme reporter, as detected with fluorescence intensity signals by Fluorescence technology.Data from the assay component NVS_ENZ_hCASP2 was analyzed into 1 assay endpoint. This assay endpoint, NVS_ENZ_hCASP2, was analyzed in the positive analysis fitting direction relative to DMSO as the negative control and baseline of activity. Using a type of enzyme reporter, loss-of-signal activity can be used to understand changes in the enzymatic activity as they relate to the gene CASP2. Furthermore, this assay endpoint can be referred to as a primary readout, because this assay has produced multiple assay endpoints where this one serves a enzymatic activity function. To generalize the intended target to other relatable targets, this assay endpoint is annotated to the protease intended target family, where the subfamily is cysteine protease.
Binding assays used specific radioligands (tritiated, iodinated) with non-radioactive competitive displacement ligands in agonist or antagonist protocols (as indicated) and various reference compounds and inhibitors to titrate specific binding to receptors and transporters. Most enzyme assays (CYPs, kinases, phosphatases, proteases, HDACs) used recombinant protein and specific substrates (fluorescence mostly, some colorimetric and radioactive) and inhibitors, followed by a biochemical separation of substrate and product. All assays for the biochemical HTS were initially run in duplicate at a single concentration (10 uM for CYP450 assays and 25 uM for all others). Assay-chemical combinations meeting a pre-defined threshold (e.g., 30% inhibition and other criteria defined below) were then run in singleton concentration-response format with maximum concentration of 20 uM for CYPs and 50 uM for all others. Each assay was run with positive and negative controls, and concurrent controls on every plate. The follow-up (secondary) screen tested active chemical-pairs in concentration series, as well as a few additional assays not tested in the primary screen, some selected negative inactives, and several cases re-run in the concentration series for confirmatory purposes.

Sequence of human Caspase 2 (CASP2), CASP2 (gene 835) (P42575 whole entry, looked up): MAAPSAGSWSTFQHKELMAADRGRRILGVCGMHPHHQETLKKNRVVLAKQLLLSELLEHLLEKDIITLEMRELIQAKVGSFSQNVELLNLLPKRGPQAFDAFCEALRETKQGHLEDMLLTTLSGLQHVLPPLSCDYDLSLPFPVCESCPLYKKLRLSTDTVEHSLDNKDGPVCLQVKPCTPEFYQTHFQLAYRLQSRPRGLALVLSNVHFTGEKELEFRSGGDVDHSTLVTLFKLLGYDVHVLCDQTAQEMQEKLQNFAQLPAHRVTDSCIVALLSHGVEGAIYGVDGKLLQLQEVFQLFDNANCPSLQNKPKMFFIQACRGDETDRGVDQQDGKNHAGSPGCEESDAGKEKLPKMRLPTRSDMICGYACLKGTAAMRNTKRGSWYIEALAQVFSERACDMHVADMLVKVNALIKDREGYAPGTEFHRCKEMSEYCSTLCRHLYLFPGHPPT

SMILES | outcome | AC50
COc1ccc2cc(S(=O)(=O)N[C@H](CC(=O)N[C@H](Cc3ccc(CN4[C@H](C)CCC[C@@H]4C)cc3)C(=O)N(C)C(C)C)c3ccc4c(c3)OCO4)ccc2c1 | inactive | 
O=S(=O)(O)c1ccc(N=Nc2c(O)ccc3cc(S(=O)(=O)O)ccc23)cc1 |  | 20.4 µM (active)
COc1cc(-c2nc(NC(=O)c3cc4cc(C)cc(C)c4n3CC(=O)O)sc2CCC2CCCCC2)c(OC)cc1Cl |  | 7.75 µM (active)
CN(C)CCCN(C)CCCN(C)C | inactive | 
Cc1cccc2ccccc12 | inactive | 
Oc1cc2ccccc2c2ccccc12 |  | 14.6 µM (active)
O=C(NO)C1(NS(=O)(=O)c2ccc(Oc3ccc(F)cc3)cc2)CCOCC1 | inactive | 
CSc1ccc(Oc2ccc(S(N)(=O)=O)cc2CN(C)C)cc1C | inactive | 
N[C@@H](Cc1c[nH]c2ccccc12)C(=O)O | inactive | 
Cc1ccc(C(C)(C)C)c(O)c1 | inactive | 
CO[C@H]1/C=C/O[C@@]2(C)Oc3c(C)c(O)c4c(O)c(c(/C=N/N5CCN(C)CC5)c(O)c4c3C2=O)NC(=O)/C(C)=C\C=C\[C@H](C)[C@H](O)[C@@H](C)[C@@H](O)[C@@H](C)[C@H](OC(C)=O)[C@@H]1C | inactive | 
CCN(CC)C(=O)c1cc(S(=O)(=O)Cc2ccccc2)c(N2CCC(c3ccccc3)CC2)cc1N(CC)CCN(C)C | inactive | 
CC(=O)c1ccccc1 | inactive | 
COC(=O)CC(=O)OC | inactive | 
CC(C)COC(=O)CCCCC(=O)OCC(C)C | inactive | 
Cc1nccn1-c1ccc(Sc2cccc(C3(C(N)=O)CCOCC3)c2)cc1 | inactive | 
CC[C@@H]1C[C@H](N(Cc2cc(C(F)(F)F)cc(C(F)(F)F)c2)C(C)=O)c2cc(C(F)(F)F)ccc2N1C(=O)OC(C)C | inactive | 
NCC1(Cc2noc(=O)[nH]2)CCCCC1 | inactive | 
CCOc1ccc2c(c1)C(C)=CC(C)(C)N2 | inactive | 
CCCCOC(=O)c1ccc(O)cc1 | inactive | 

SMILES | outcome | AC50
c1ccc2c(c1)Cc1ccccc1-2 | inactive | 
S=C([S-])NCCNC(=S)[S-].[Mn+2] | inactive | 
c1ccc(Nc2ccccc2)cc1 | inactive | 
O=C(O)c1[nH]n(-c2ccc(S(=O)(=O)O)cc2)c(=O)c1N=Nc1ccc(S(=O)(=O)O)cc1 | inactive | 
Cc1c(-c2cccnc2)c2ccccc2n1CCCCC(=O)O | inactive | 
COc1cc(S(=O)(=O)O)c(C)cc1N=Nc1c(O)ccc2cc(S(=O)(=O)O)ccc12 |  | 6.73 µM (active)
CCOC(=O)c1ccc(O)cc1 | inactive | 
CCCCCCOC(=O)CC(CC(=O)OCCCCCC)(OC(=O)CCC)C(=O)OCCCCCC | inactive | 
O=C(OC[C@H]1O[C@@H](OC(=O)c2cc(O)c(O)c(OC(=O)c3cc(O)c(O)c(O)c3)c2)[C@H](OC(=O)c2cc(O)c(O)c(OC(=O)c3cc(O)c(O)c(O)c3)c2)[C@@H](OC(=O)c2cc(O)c(O)c(OC(=O)c3cc(O)c(O)c(O)c3)c2)[C@@H]1OC(=O)c1cc(O)c(O)c(OC(=O)c2cc(O)c(O)c(O)c2)c1)c1cc(O)c(O)c(OC(=O)c2cc(O)c(O)c(O)c2)c1 |  | 4.65 µM (active)
COCC(C)OCC(C)OCC(C)O (stereo not given) | inactive | 
Cc1nc(C)nc(N2C[C@@H](C)N(c3ccnc([C@@H](C)O)n3)[C@@H](C)C2)n1 | inactive | 
C[C@@H](Oc1ccc(CNC(=O)c2cccnc2Oc2ccc3c(c2)OCO3)c(F)c1)C(=O)O | inactive | 
CCC(O)=C1C(=O)CC(C(=O)O)CC1=O (stereo not given) | inactive | 
CC(C)(O)c1coc(S(=O)(=O)NC(=O)Nc2c3c(cc4c2CCC4)CCC3)c1 | inactive | 
CCCC(CCC)C(=O)O | inactive | 
CCc1cccc(CC)c1N | inactive | 
O=C(O)c1ccccc1C(=O)OCc1ccccc1 | inactive | 
Cc1cccc([N+](=O)[O-])c1C | inactive | 
CNCc1cc(F)ccc1Oc1ccc(Cl)c(Cl)c1 | inactive | 
Cc1oc(-c2ccccc2)nc1CCOc1cccc2c1ccn2CCC(=O)O | inactive | 
